{"source": "the supplement of paper PMC7866885", "about": "“A novel bicyclic 2,4-diaminopyrimidine inhibitor of Streptococcus suis dihydrofolate reductase” (PeerJ, 2021)", "note": "± gives the standard deviation.", "data": [{"test_system": "Streptococcus suis HE06", "test": "percent growth relative to DMSO control; higher = less growth inhibition", "settings": "10 µM; incubation time 18 h", "protocol": "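CLSI broth microdilution: 5x10^4 CFU of Streptococcus suis (strain P1/7 or HE06) incubated with 10 µM Pathogen Box compound in cation-adjusted Mueller Hinton broth, 37 °C, 5% CO2, 18 h. Growth read as OD600 and expressed as percent of the DMSO-treated control (100%); mean ± SD of three independent experiments.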", "units": {"percent growth": "%"}, "values": [{"smiles": "CCOc1ccc2cc(-c3nn(CC4CCN(C)CC4)c4ncnc(N)c34)ccc2c1", "percent growth": "97 ± 13"}, {"smiles": "c1ccc(C[C@@H]2CN(c3nccc(Oc4ccc(-n5ccnc5)cc4)n3)CCN2)cc1", "percent growth": "93.3 ± 12"}, {"smiles": "CC(Oc1cccc(Cl)c1)C(=O)Nc1ccc2oc(-c3ccncc3)nc2c1", "note": "(stereo not drawn)", "percent growth": "75.2 ± 17"}, {"smiles": "Cc1ccc(C(=O)Nc2ccc(S(=O)(=O)O)c3cc(S(=O)(=O)O)cc(S(=O)(=O)O)c23)cc1NC(=O)c1cccc(NC(=O)Nc2cccc(C(=O)Nc3cc(C(=O)Nc4ccc(S(=O)(=O)O)c5cc(S(=O)(=O)O)cc(S(=O)(=O)O)c45)ccc3C)c2)c1", "percent growth": "78.7 ± 8.8"}, {"smiles": "O=C(N[C@H](Cc1ccccc1)C(=O)Nc1ccccc1N1CCOCC1)c1cccs1", "percent growth": "92.7 ± 9.4"}, {"smiles": "CCCCN(CCCC)c1c(C#N)cc(S(=O)(=O)Nc2ccccc2)cc1C#N", "percent growth": "86.6 ± 25"}, {"smiles": "CCOc1ccccc1NC(C)C(=O)Nc1cc(C(F)(F)F)ccc1N1CCOCC1", "note": "(stereo not drawn)", "percent growth": "115 ± 20"}, {"smiles": "CNC(=O)C1Cc2c([nH]c3cc(Cl)ccc23)C2(CCN(CCc3ccccc3)CC2)N1", "note": "(stereo not drawn)", "percent growth": "95.5 ± 23"}, {"smiles": "O=C(NC1CC1)c1ccc(N2CCC(Cc3ccccc3)CC2)nc1", "percent growth": "91.7 ± 9.1"}, {"smiles": "CC(C)NCC(=O)Nc1cccc(C(=O)Nc2cccc(C(F)(F)F)c2)c1", "percent growth": "104 ± 4.8"}, {"smiles": "COc1ccc(C(=N)N)cc1-c1cn(-c2ccc(C(=N)N)cc2)nn1", "percent growth": "105 ± 42"}, {"smiles": "COc1ccccc1CNC(=O)c1cc(C2CC2)nc2c1cnn2C(C)C", "percent growth": "81.6 ± 10"}, {"smiles": "Cc1cccc(-c2nc(Nc3ccncn3)c3sccc3n2)n1", "percent growth": "0.0155 ± 0.027"}, {"smiles": "O=C(NCc1ccco1)N1CCN(Cc2ccc(Cl)s2)CC1", "percent growth": "97.2 ± 4.8"}, {"smiles": "Cc1cccnc1NC(=O)c1cccc(OCc2c(C)noc2C)c1", "percent growth": "81.4 ± 11"}, {"smiles": "Cc1ccc2nc(C)c(-c3ccn(Cc4ccccc4)n3)n2c1", "percent growth": "90 ± 35"}, {"smiles": "O=C(NC1CCCCC1)N1CCN(Cc2ccc3c(c2)OCO3)CC1", "percent growth": "78.5 ± 7.2"}, {"smiles": "CS(=O)(=O)c1ccccc1C(=O)N(Cc1ccccc1)c1ccccc1", "percent growth": "115 ± 7.9"}, {"smiles": "O=C(Nc1nc(-c2ccccn2)cs1)C1CC1c1ccccc1F", "note": "(stereo not drawn)", "percent growth": "-0.0889 ± 1.4"}, {"smiles": "CN1CCCN(C(c2ccccc2)c2ccc(Cl)cc2)CC1", "note": "(stereo not drawn)", "percent growth": "91.9 ± 4.1"}, {"smiles": "O=C(NCc1cc(Cl)cc(Cl)c1)c1c(C(F)(F)F)nc2ccccn12", "percent growth": "84.6 ± 3.8"}, {"smiles": "Cc1ccc2nc(Cl)c(CNCc3cccs3)cc2c1", "percent growth": "93.6 ± 9.5"}, {"smiles": "COc1ccc(-c2nnc3ccc(-c4cccc(C(C)C)c4)cn23)cc1OC", "percent growth": "97.1 ± 15"}, {"smiles": "COc1cc(NC(C)CCCN)c2ncccc2c1", "note": "(stereo not drawn)", "percent growth": "90.6 ± 4"}, {"smiles": "CC1CCCCN1C(=O)NCCc1coc(-c2ccc(F)cc2)n1", "note": "(stereo not drawn)", "percent growth": "79.5 ± 6.9"}, {"smiles": "COc1cccc(OC)c1C(=O)Nc1ccc(Cl)c(-c2nc3ccccc3s2)c1", "percent growth": "98.9 ± 8.3"}, {"smiles": "COc1cccc(-n2nnnc2S(C)(=O)=O)c1", "percent growth": "88.1 ± 9.8"}, {"smiles": "Brc1cncc(-c2cc(NCCCn3ccnc3)nc(-c3ccccc3)n2)c1", "percent growth": "46.7 ± 37"}, {"smiles": "CCC(Sc1nc2ccccc2o1)C(=O)Nc1nccs1", "note": "(stereo not drawn)", "percent growth": 0}, {"smiles": "O=C(OCc1ccccc1)N1CCC(c2cc(-c3ccncc3)c(-c3ccc(F)cc3)[nH]2)CC1", "percent growth": "126 ± 61"}, {"smiles": "CS(=O)(=O)N1CCC(CCn2nc(Cc3cccc4ccccc34)c3c(N)ncnc32)CC1", "percent growth": "90.3 ± 15"}, {"smiles": "O=C(Nc1ccc(N2CCNCC2)nc1)c1oc(-c2ccccc2)nc1C(F)(F)F", "percent growth": "93.7 ± 20"}, {"smiles": "CCOc1ccc2cc(-c3nn(C(C)(C)C)c(N)c3C(N)=O)cnc2c1", "percent growth": "77.6 ± 17"}, {"smiles": "Nc1nc(N)c2c3c(sc2n1)CN(Cc1ccccc1)CC3", "percent growth": "94.5 ± 3.1"}, {"smiles": "COc1ccc(-c2nn(C(C)C)c3ncnc(N)c23)cc1OC", "percent growth": "112 ± 26"}, {"smiles": "COc1ccc(Oc2ccc([C@@H](C)N(C)c3ncc4c(N)nc(N)nc4n3)cc2)cc1", "percent growth": "104 ± 32"}, {"smiles": "COc1cc(OC)cc(C(=O)NCC2Cc3cc(Cl)cc(-c4ccncc4)c3O2)c1", "note": "(stereo not drawn)", "percent growth": "90 ± 28"}, {"smiles": "Cc1cc(C)cc(COc2ccc3c(C)c(CCC(=O)O)c(=O)oc3c2C)c1", "percent growth": "39.9 ± 40"}]}]}
